Source: PubChem (Buhrlage Lab, Dana-Farber Cancer Institute and Novartis Institutes for BioMedical Research (Cambridge, Mass))
Only some compounds are listed: those with a hit (about 12% of all), similar ones and a draw of the others.
USP17 inh – inhibitors of human USP17 deubiquitinase | A8MUK1 | purified USP17, Ub-rhodamine cleavage fluorescence, 3 h | inhibition, % at 50 µM | 47,000 compounds, 6.5% hits | AID 1645855
OTUD3 inh – blocks human OTUD3 ubiquitin-rhodamine cleavage | purified OTUD3, Ub-rhodamine fluorescence, 2 h | inhibition, % at 25 µM | 47,000 compounds, 0.7% hits | AID 1645858
USP30 block – blocks human USP30 ubiquitin-rhodamine cleavage; Q70CQ3; purified USP30, Ub-rhodamine cleavage fluorescence; inhibition, % at 25 µM; 47,000 compounds, 5.3% hits
Target sequence (Q70CQ3 whole entry, looked up): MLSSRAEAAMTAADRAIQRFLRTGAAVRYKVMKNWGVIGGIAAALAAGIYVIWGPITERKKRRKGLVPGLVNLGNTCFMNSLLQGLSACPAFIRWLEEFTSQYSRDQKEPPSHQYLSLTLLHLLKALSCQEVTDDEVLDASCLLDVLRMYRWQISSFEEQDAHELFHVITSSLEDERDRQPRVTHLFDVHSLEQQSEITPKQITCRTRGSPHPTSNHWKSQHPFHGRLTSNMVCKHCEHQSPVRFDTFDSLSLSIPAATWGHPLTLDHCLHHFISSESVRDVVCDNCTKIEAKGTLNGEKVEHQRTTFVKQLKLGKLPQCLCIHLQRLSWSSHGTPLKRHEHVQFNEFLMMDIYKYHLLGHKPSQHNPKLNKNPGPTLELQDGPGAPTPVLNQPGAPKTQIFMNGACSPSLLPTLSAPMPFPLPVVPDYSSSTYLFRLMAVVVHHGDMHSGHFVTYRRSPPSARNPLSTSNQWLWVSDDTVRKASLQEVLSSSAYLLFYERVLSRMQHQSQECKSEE
USP28 inh – inhibitors of human USP28 deubiquitinase; Q96RU2; purified USP28, Ub-rhodamine cleavage fluorescence, 30 min; inhibition, % at 25 µM; 47,000 compounds, 3% hits
An asterisk follows results filed as active; i = inactive; nt = not tested or not shown. Rule as the data show it: active = inhibition above about 30%; inactive = the rest.

SMILES | USP17 inh | OTUD3 inh | USP30 block | USP28 inh
CC(C)COc1ccc(C(=O)N/C(=C/c2ccc3c(c2)OCO3)C(=O)O)cc1 | nt | 25 | 37* | 23
COC(=O)c1ccc2c(=O)n(-c3ccccc3)c(N3CCCC3)nc2c1 | 8 | 8 | 15 | 11
O=C(Nc1cccc(-c2noc(C3CCC3)n2)c1)C1CC(=O)N(c2ccccc2)C1 (stereo not drawn) | 60* | 0 | -1 | -5
CCCC(=O)N1CCCC(c2nnc(C(=O)Nc3ccc(C)cc3)s2)C1 (stereo not drawn) | -2 | 8 | 28 | 27
COc1ccc(CC(=O)N2CC[C@H]3[C@H]2CCN3c2ncccn2)cc1 | -5 | 11 | 5 | 6
CC(=O)NC(C(=O)Nc1nnc(C(C)C)s1)C1CCCC1 (stereo not drawn) | -8 | -2 | -7 | -11
Cc1ccc(-c2nc(-c3ccccc3)c(S(=O)(=O)CC(=O)Nc3ccc(C)c(C)c3)[nH]2)cc1 | 37* | 32* | 1 | 14
O=C(c1ccc(N2CCc3ccccc32)nn1)N1CCc2ccccc21 | 52* | -22 | 1 | -23
Cc1ccc(C)c(NC(=O)CCc2c(C)nn(-c3cc(N4CCCC4)ncn3)c2C)c1 | 22 | 24 | 28 | 12
O=C(CC1CCN(C(=O)Nc2ccccc2F)CC1)N1CCCCC1 | -5 | -8 | 6 | -8
CC1CCCCN1S(=O)(=O)c1ccc(C(=O)Nc2ccc(S(N)(=O)=O)cc2)cc1 (stereo not drawn) | 56* | 18 | 71* | 35*
COc1ccccc1CNC(=O)COc1ccccc1-c1nnc(-c2ccccc2)o1 | 19 | 6 | 31* | -42
CC(C)c1nc(CNC(=O)C2CCCCC2)no1 | 37* | 4 | 10 | 6
CCNc1nc(N2CCCCCC2)nc(-n2cnc(SC)n2)n1 | 11 | 19 | 30* | 20
CC(=O)Nc1ccc(C(=O)NCc2c(C)nc3sc(C)nn23)cc1 | nt | -2 | -3 | -1
COc1cc2ncnc(NCc3cccs3)c2cc1OC | -8 | -3 | -1 | 5
COc1ccc(-c2csc(-c3nnn(-c4cc(OC)cc(OC)c4)c3N)n2)cc1 | -15 | -7 | -29 | -6
COC(=O)CSc1nnc(-c2c[nH]c3ccccc23)n1-c1cc(OC)ccc1OC | 19 | -1 | 12 | 1
COc1ccc(S(=O)(=O)N(CC(N)=O)c2cccc(Cl)c2)cc1 | 15 | 13 | 29 | 11
CC(C)=CCC/C(C)=C/C[C@]1(O)C(=O)c2cc(O)cc(O)c2C(=O)[C@@]1(Cl)CC=C(C)C | 50* | 14 | 9 | 20
COc1ccc(CN2C(=O)N[C@@H](CCC(=O)Nc3cccc(Cl)c3)C2=O)cc1 | 14 | 10 | 26 | 15
O=C(Nc1cc(F)c2nc(N3CCCC3)ccc2c1)c1ccco1 | 56* | -17 | -138 | 0
Cc1cccc2nc(-c3cccnc3)c(NC3CCCC3)n12 | 2 | 8 | 16 | 43*
Cc1ccnc(SCc2cc(=O)c(OC(=O)c3c(F)cccc3Cl)co2)n1 | 39* | 4 | 26 | 16
Cc1c(N2CCN(S(=O)(=O)c3ccc(F)c(F)c3)CC2)c(=O)n(C)c(=O)n1C | 44* | 13 | 37* | 22
SMILES | USP17 inh | OTUD3 inh | USP30 block | USP28 inh
COc1cc(NC(=O)Cn2c(=O)[nH]c3ccccc3c2=O)cc(OC)c1 | 53* | 11 | 73* | 25
COc1cc2nc(NC(=O)c3ccc(F)cc3Cl)sc(=O)c2cc1OC | 62* | 19 | 92* | 78*
O=c1c2[nH]c3ccc(F)cc3c2ncn1Cc1cccnc1 | 41* | 7 | nt | nt
Cn1nc(C(=O)NCc2ccc(F)cc2)c2c1-c1ccsc1CC2 | 4 | 5 | 22 | 10
CC(C)OC(=O)CCCn1c(-c2ccccc2)cn2c3c(=O)n(C)c(=O)n(C)c3nc12 | 22 | 4 | 7 | -1
CC1(C(=O)NC2CCCC2)Cn2c(nc3ccccc32)C(=O)N1Cc1ccc(F)cc1 (stereo not drawn) | -3 | -9 | -8 | -7
COc1cnc(CSc2ccc(C)cc2)cc1OCC(=O)Nc1ccccc1 | 6 | -15 | 36* | -6
COc1ccccc1NS(=O)(=O)c1ccc(NC(=O)Cc2ccc(Cl)cc2)cc1 | 45* | -3 | 3 | 9
O=C(Nc1cc(F)c2nc(N3CCOCC3)ccc2c1)C1CCC1 | 42* | -8 | -40 | -2
O=C(c1ccc(F)cc1)N1CCc2cc(-c3csc(Nc4ccccc4)n3)ccc21 | -23 | -15 | -135 | -8
O=C(c1ccc(F)cc1)N1CCC(c2nc(-c3ccc(F)cc3)no2)CC1 | -9 | -12 | -19 | -8
O=c1[nH]c2ccccc2n1CCCOc1ccc(Cl)cc1 | 7 | 1 | 6 | 40*
O=C(Nc1ccc2c(c1)OCCO2)C1=CCN(Cc2ccccc2F)CC1 | -4 | 4 | 4 | 40*
CC1=C(C(=O)NCc2ccccc2)C(c2cccc(F)c2)n2ncnc2N1 (stereo not drawn) | 11 | 13 | 33* | 8
O=C(NCCCN1CCCC1=O)c1ccc(N2CCCC2=O)cc1 | 2 | -5 | 2 | 0
CCOc1ccc(CCNC(=O)C2CCCN(c3nc4c(C)cc(C)cc4s3)C2)cc1OCC (stereo not drawn) | 11 | 1 | 15 | 0
CNC(=O)C1CN(C(=O)Nc2ccccc2OC)CC12CCCC2 (stereo not drawn) | -1 | 0 | 7 | -4
O=C(c1ccccc1-c1ccccc1)N1CCOCC(Cc2cn3ccnc3cn2)C1 (stereo not drawn) | nt | 8 | -19 | 2
Cc1cccc(C(=O)OCC(=O)c2ccc3c(c2)OCCO3)c1O | 5 | 12 | 1 | 19
Cc1ccc2nc(N3C(=O)c4oc5ccccc5c(=O)c4C3c3ccc(C)o3)sc2c1 (stereo not drawn) | 40* | 5 | 41* | 13
Cc1ccc(NC(=O)c2cc(CN3CCCC3)on2)cc1C | nt | -5 | -24 | 5
Cc1nnc2c(NC(=O)c3cc(F)ccc3F)cccn12 | 14 | 10 | 2 | 6
CN(C)C(=O)c1ccc(OC2CCN(C(=O)c3ccc(F)cc3)CC2)nc1 | 12 | 2 | -48 | 3
Cc1cccc(NC(=O)c2noc3c2CCc2sccc2-3)n1 | 65* | 1 | 22 | 15
Cc1ccc(OCc2nc3ccccc3n2Cc2ccc(F)cc2)cc1 | 34* | -1 | 3 | 14
Cc1cc(CN2CCCCC2c2cc(=O)n3[nH]ccc3n2)no1 (stereo not drawn) | -12 | -4 | -36 | -10
